Data published in PubChem BioAssay AID1159580 (chemical genetic matrix, 2015).
Values joined by “and” are separate entries in the source; they are usually repeats but may differ in a detail not shown here. Equal values may be shown once. Screen size: about 5,500 compounds; about 2,000 (36%) were called active. Inconclusive results (about 18%) are left out. No stated cut-off is given here; in the data, active means normalized growth mostly below about 0.91 (no sharp cut-off); inconclusive means no clear call, values can overlap the other calls; inactive means mostly above about 0.92. The list shows a part of the results.

Experiment: chemical genetic growth profiling, strain panel (AID 1159580);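 further: tested at 20 µM; growth read once vehicle control cultures reached saturation at 30 °C; 1 = growth at the plate median or of vehicle wells; lower values mean less growth of the strain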
Conditions: S. cerevisiae deletion strains, growth OD

Measured: normalized growth

CCN(CC)C(=O)c1cccc(C)c1
inactive: locus YAL013W, strain DEP1, active compounds read low 1 | locus YAL021C, strain ccr4, active compounds read low 1.03 | locus YAL026C, strain drs2, active compounds read low 1.03 | locus YAL030W, strain snc1, active compounds read low 1.04 | locus YBL061C, strain skt5, active compounds read low 1.04 | locus YBR009C, strain hhf1, active compounds read low 1.01 | locus YBR021W, strain FUR4, active compounds read low 1.01 | locus YBR023C, strain chs3, active compounds read low 1.03 | locus YBR171W, strain sec66, active compounds read low 1.04 | locus YBR229C, strain ROT2, active compounds read low 1.01 | locus YBR231C, strain swc5, active compounds read low 1.05 | locus YBR279W, strain paf1, active compounds read low 1.02 | locus YCL011C, strain gbp2, active compounds read low 1.02 | locus YCL016C, strain dcc1, active compounds read low 1.03 | locus YCL029C, strain bik1, active compounds read low 0.992 | locus YCL069W, strain vba3, active compounds read low 1.04 | locus YCR088W, strain abp1, active compounds read low 1.04 | locus YDL005C, strain med2, active compounds read low 1.03 | locus YDL035C, strain GPR1, active compounds read low 1 | locus YDL040C, strain nat1, active compounds read low 1.03 | locus YDL074C, strain BRE1, active compounds read low 1.02 | locus YDL101C, strain DUN1, active compounds read low 0.999 | locus YDL134C, strain PPH21, active compounds read low 1.01 | locus YDL185W, strain tfp1, active compounds read low 0.957 | locus YDL192W, strain arf1, active compounds read low 0.996 | locus YDR001C, strain nth1, active compounds read low 1.03 | locus YDR069C, strain doa4, active compounds read low 1.02 | locus YDR101C, strain arx1, active compounds read low 1 | locus YDR137W, strain rgp1, active compounds read low 1.04 | locus YDR150W, strain NUM1, active compounds read low 0.981 | locus YDR159W, strain sac3, active compounds read low 1.05 | locus YDR162C, strain NBP2, active compounds read low 0.972 | locus YDR195W, strain ref2 1.11 | locus YDR297W, strain sur2, active compounds read low 1.03 | locus YDR318W, strain mcm21, active compounds read low 1 | locus YDR334W, strain swr1, active compounds read low 1.03 | locus YDR335W, strain msn5, active compounds read low 1.03 | locus YDR388W, active compounds read low 1.01 | locus YDR392W, strain spt3, active compounds read low 1.05 | locus YDR502C, strain sam2, active compounds read low 0.994 | locus YEL003W, strain gim4, active compounds read low 1.02 | locus YEL037C, strain rad23, active compounds read low 1.04 | locus YEL061C, strain CIN8 (second series), active compounds read low 1.02 | locus YEL061C, strain CIN8, active compounds read low 1.01 | locus YER015W, strain faa2, active compounds read low 1.03 | locus YER016W, strain bim1, active compounds read low 1.02 | locus YER110C, active compounds read low 1.01 | locus YER111C, strain swi4, active compounds read low 1.05 | locus YER155C, strain BEM2 (second series), active compounds read low 1.07 | locus YER155C, strain BEM2, active compounds read low 1.01 | locus YER167W, strain BCK2, active compounds read low 1.03 | locus YFR010W, strain ubp6, active compounds read low 1.03 | locus YGL078C, strain dbp3, active compounds read low 0.997 | locus YGL086W, strain mad1, active compounds read low 1 | locus YGL167C, strain pmr1, active compounds read low 1.03 | locus YGL173C, strain kem1, active compounds read low 1.01 | locus YGL227W, strain vid30, active compounds read low 1.04 | locus YGL240W, strain doc1, active compounds read low 1.03 | locus YGL248W, strain PDE1, active compounds read low 1.01 | locus YGL253W, strain hxk2, active compounds read low 1.02 | locus YGR078C, strain PAC10, active compounds read low 0.98 | locus YGR135W, strain pre9, active compounds read low 0.982 | locus YGR229C, strain SMI1, active compounds read low 1.01 | locus YGR252W, strain gcn5, active compounds read low 0.98 | locus YHR013C, strain ard1, active compounds read low 1.1 | locus YHR027C, strain rpn1, active compounds read low 1.02 | locus YHR030C, strain SLT2, active compounds read low 1.01 and 0.932 | locus YHR079C, strain IRE1 (second series), active compounds read low 1 | locus YHR079C, strain IRE1, active compounds read low 0.977 | locus YHR094C, strain hxt1, active compounds read low 0.997 | locus YHR129C, strain ARP1, active compounds read low 1.02 | locus YHR142W, strain chs7, active compounds read low 1.02 | locus YHR200W, strain rpn10, active compounds read low 0.998 | locus YIL066C, strain RNR3, active compounds read low 0.998 | locus YIL073C, strain SPO22, active compounds read low 0.97 | locus YIL125W, strain kgd1, active compounds read low 1 | locus YIR030C, strain dcg1, active compounds read low 0.996 | locus YJL092W, strain hpr5, active compounds read low 1.03 | locus YJL095W, strain BCK1 (second series), active compounds read low 1.04 | locus YJL095W, strain BCK1, active compounds read low 1.04 and 0.974 | locus YJL115W, strain asf1, active compounds read low 1.06 | locus YJL129C, strain trk1, active compounds read low 1.08 | locus YJL134W, strain LCB3, active compounds read low 1 | locus YJL154C, strain vps35, active compounds read low 1.03 | locus YJL164C, strain tpk1, active compounds read low 1.02 | locus YJL166W, strain qcr8, active compounds read low 1.02 | locus YJL168C, strain set2, active compounds read low 1 | locus YJL187C, strain SWE1 (second series), active compounds read low 0.994 | locus YJR043C, strain POL32, active compounds read low 0.999 | locus YJR066W, strain TOR1, active compounds read low 0.942 | locus YJR075W, strain HOC1, active compounds read low 1.02
